From the supplement of paper PMC12067093, “Discovery and optimisation of a covalent ligand for TRIM25 and its application to targeted protein ubiquitination” (Chemical Science, 2025)
About 21,000 targets were measured; listed, in parts, are those with the largest changes and a random draw of the rest.

Compound: Cc1cc(ccc1-c1ccccc1)C(=O)N1CCCN(CC1)C(=O)CCl [compound 10]
Assay: probe-labelled cysteine peptide fold change vs DMSO (competition) (log2 fold change); higher = less target engagement (more negative = stronger competition)
Conditions: THP-1, incubation time: 4 h
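Note: competitive profiling in live THP-1 cells: cysteine peptides tagged with an iodoacetamide desthiobiotin (IA-DTB) probe, intensity after compound treatment relative to DMSO-treated cells.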

Chain of UniProt P49754 (P49754 whole entry, looked up): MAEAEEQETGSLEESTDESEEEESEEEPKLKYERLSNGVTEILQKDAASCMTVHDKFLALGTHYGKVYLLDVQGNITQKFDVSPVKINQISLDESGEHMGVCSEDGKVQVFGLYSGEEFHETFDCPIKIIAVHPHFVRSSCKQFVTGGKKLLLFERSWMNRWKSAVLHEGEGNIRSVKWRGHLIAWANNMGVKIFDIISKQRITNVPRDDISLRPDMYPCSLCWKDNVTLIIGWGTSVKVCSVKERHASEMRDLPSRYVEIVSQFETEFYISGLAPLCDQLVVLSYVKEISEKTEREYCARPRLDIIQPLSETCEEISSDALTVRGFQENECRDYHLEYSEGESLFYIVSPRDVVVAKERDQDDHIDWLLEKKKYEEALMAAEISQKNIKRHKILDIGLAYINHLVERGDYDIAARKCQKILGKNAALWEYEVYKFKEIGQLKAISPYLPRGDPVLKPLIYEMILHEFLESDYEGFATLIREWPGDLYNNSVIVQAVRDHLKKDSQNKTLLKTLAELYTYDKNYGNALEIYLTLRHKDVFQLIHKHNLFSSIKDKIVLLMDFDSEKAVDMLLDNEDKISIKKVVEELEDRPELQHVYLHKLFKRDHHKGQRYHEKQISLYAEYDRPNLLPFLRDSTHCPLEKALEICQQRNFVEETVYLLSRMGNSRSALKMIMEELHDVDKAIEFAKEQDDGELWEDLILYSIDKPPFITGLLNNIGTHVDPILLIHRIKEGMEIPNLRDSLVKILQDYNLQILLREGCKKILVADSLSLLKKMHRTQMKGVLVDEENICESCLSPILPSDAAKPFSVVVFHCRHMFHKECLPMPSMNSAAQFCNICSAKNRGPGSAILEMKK
Chain of UniProt Q9UPU5 (Q9UPU5 whole entry, looked up): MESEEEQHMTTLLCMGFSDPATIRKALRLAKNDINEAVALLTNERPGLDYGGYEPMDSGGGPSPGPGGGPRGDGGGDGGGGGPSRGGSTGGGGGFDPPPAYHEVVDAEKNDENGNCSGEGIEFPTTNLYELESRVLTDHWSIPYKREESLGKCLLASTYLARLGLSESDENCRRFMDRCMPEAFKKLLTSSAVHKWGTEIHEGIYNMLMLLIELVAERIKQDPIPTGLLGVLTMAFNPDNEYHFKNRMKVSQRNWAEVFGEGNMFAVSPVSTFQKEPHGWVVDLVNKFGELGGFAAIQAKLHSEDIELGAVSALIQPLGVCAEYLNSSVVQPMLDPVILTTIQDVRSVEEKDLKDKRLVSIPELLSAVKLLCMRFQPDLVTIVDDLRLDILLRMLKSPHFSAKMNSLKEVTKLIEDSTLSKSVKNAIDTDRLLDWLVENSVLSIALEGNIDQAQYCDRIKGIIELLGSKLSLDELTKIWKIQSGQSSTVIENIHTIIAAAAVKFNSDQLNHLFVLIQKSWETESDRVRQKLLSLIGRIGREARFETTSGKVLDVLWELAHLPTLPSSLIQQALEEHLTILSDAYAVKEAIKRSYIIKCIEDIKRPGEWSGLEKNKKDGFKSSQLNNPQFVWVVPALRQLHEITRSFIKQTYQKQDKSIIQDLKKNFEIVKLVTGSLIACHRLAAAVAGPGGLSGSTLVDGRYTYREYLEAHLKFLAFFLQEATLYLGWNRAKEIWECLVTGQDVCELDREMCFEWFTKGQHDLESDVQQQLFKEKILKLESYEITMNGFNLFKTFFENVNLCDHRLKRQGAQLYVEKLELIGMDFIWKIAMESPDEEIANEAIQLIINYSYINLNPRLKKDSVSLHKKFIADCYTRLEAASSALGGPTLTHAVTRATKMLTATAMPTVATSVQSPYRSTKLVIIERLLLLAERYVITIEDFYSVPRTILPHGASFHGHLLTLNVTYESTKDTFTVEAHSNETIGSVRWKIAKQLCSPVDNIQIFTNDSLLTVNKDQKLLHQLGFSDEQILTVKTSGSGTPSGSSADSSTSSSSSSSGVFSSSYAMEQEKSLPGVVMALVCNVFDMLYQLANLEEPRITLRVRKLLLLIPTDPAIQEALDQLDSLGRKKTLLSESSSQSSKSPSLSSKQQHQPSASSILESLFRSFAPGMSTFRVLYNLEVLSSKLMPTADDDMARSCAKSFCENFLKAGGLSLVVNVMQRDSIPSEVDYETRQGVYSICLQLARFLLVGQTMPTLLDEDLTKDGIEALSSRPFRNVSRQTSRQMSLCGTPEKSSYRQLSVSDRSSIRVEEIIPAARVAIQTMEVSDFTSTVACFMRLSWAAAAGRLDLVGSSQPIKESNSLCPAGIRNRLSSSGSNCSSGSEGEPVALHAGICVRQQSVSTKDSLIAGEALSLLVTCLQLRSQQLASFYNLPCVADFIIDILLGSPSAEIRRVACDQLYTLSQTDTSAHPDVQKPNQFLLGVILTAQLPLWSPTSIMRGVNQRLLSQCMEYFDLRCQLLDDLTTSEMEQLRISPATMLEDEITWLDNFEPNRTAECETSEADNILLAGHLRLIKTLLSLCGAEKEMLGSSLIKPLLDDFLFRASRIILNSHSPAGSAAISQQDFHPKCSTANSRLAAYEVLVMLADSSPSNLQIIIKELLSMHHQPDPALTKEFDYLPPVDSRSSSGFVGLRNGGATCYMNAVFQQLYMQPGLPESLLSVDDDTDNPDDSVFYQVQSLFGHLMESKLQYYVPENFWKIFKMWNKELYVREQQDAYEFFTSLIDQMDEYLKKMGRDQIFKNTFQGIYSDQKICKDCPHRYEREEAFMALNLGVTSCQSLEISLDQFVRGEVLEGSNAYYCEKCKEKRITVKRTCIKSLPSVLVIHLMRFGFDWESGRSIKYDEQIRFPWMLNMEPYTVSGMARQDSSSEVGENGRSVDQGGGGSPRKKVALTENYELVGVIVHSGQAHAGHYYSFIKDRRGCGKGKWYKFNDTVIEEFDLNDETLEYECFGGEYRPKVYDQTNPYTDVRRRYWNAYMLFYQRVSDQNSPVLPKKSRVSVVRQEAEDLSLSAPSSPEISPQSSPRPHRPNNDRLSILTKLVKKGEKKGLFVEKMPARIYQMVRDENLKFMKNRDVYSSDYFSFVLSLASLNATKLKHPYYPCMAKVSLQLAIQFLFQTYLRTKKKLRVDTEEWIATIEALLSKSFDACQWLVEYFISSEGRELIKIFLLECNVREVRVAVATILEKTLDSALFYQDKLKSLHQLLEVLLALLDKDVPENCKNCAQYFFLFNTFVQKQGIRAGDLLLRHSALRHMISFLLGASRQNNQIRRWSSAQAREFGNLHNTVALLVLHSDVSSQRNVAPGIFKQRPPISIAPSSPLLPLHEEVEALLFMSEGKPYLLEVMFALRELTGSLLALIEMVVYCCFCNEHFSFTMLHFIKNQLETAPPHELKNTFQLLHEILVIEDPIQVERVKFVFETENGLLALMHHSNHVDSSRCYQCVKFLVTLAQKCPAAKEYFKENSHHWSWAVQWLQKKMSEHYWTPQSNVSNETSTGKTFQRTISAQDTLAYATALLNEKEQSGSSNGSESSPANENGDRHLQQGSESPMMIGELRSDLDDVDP
Chain of UniProt Q9P2Y5 (Q9P2Y5 whole entry, looked up): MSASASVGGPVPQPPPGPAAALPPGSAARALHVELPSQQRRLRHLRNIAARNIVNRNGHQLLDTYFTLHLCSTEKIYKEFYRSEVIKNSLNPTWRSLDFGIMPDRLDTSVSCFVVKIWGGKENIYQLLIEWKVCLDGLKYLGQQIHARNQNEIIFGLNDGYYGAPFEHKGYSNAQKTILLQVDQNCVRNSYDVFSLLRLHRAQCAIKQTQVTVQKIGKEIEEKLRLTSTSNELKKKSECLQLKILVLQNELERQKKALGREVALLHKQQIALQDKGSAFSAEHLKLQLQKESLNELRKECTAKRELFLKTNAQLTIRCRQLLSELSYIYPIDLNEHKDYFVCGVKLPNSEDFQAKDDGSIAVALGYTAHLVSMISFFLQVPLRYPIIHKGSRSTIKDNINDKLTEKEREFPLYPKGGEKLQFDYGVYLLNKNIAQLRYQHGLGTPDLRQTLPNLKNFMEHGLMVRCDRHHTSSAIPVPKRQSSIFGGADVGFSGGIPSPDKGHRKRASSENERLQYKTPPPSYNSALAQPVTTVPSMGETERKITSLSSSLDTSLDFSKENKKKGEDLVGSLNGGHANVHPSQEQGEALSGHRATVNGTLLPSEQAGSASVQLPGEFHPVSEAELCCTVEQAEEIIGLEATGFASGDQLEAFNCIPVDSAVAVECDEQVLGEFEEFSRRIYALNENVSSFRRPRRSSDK
Chain of UniProt O43396 (O43396 whole entry, looked up): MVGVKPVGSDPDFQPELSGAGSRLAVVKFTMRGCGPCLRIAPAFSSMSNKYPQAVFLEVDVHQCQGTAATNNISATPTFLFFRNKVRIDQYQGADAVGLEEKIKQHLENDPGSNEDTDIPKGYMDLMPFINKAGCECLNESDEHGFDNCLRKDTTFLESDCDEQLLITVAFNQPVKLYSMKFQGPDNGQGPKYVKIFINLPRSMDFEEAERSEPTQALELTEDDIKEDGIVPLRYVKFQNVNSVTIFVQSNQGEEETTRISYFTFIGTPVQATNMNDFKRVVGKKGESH
Chain of UniProt O60636 (O60636 whole entry): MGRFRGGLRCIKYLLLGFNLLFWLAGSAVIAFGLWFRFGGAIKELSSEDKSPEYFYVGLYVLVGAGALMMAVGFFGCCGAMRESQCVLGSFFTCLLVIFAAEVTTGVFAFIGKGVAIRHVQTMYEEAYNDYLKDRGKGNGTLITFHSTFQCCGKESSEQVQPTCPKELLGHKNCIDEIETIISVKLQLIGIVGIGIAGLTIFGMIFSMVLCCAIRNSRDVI
Chain of UniProt Q15631 (Q15631 whole entry): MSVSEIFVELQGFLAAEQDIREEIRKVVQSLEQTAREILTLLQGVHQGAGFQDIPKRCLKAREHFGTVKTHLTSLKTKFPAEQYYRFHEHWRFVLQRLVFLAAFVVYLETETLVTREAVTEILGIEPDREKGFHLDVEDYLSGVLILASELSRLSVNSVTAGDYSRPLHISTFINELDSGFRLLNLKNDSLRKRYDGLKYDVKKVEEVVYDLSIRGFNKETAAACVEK
Chain of UniProt P10599 (P10599 whole entry, looked up): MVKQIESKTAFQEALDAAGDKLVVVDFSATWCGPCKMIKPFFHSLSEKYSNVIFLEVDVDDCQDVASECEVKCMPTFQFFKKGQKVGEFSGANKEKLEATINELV

Target	probe-labelled cysteine peptide fold change (10 µM)	probe-labelled cysteine peptide fold change (50 µM)
UBR4_Q5T4S7_2618+2619_QLEGDCCSFITQLVNHFWK (UniProt Q5T4S7)	0.0442	-1.45
TXN_P10599_32_LVVVDFSATWCGPCK (UniProt P10599)	-0.415	-0.638
USP34_Q70CQ2_1330_KGEGVQLPASCLPPPQK (UniProt Q70CQ2)	-0.079	-0.0424
UHRF2_Q96PU4_42_VWALFDVRPECQR (UniProt Q96PU4)	-0.064	0.118
VPS16_Q9H269_763_SPIGYLPFVEICMK (UniProt Q9H269)	0.149	0.152
TYK2_P29597_736_NLVHGNVCGR (UniProt P29597)	-0.00731	-0.24
TSN_Q15631_225_ETAAACVEK (UniProt Q15631)	-0.291	-0.282
UCK2_Q9BZX2_197_PAFEEFCLPTK (UniProt Q9BZX2)	-0.0609	0.255
USP19_O94966_656+659_LVCPVCAK (UniProt O94966)	-0.159	-1.2
UTP20_O75691_242_NMFHSCTGQAVK (UniProt O75691)	-0.122	0.227
TRAPPC9_Q96Q05_317_NCLSPEDIIDK (UniProt Q96Q05)	0.12	0.213
TUBG1_P23258_138_IHEDIFDIIDREADGSDSLEGFVLCHSIAGGTGSGLGSYLLER<|>TUBG2_Q9NRH3_138_IHEDIFDIIDREADGSDSLEGFVLCHSIAGGTGSGLGSYLLER (UniProt Q9NRH3+P23258)	0.194	-0.0593
UBA6_A0AVT1_156_YQCVVLTEMK	0.126	0.104
TRANK1_O15050_1930_QHGCLLEAAR (UniProt O15050)	-0.0687	-0.106
USP19_O94966_1169_EEQLPSYDLYAVINHYGGMIGGHYTACAR (UniProt O94966)	-0.00515	0.0872
USP9X_Q93008_1061_AICLDHAK (UniProt Q93008)	0.267	0.565
USP15_Q9Y4E8_633+634_ISTETEETEGSLHCCK (UniProt Q9Y4E8)	-0.567	-1.51
VARS2_Q5ST30_549_QLWWGHQIPAYLVVEDHAQGEEDCWVVGR (UniProt Q5ST30)	0.149	0.141
UBAP1_Q9NZ09_243_ATLDFKPLHKPNGFITLPQLGNCEK (UniProt Q9NZ09)	-0.239	-1.36
UQCRC1_P31930_154_AVELLGDIVQNCSLEDSQIEK (UniProt P31930)	0.114	0.272

Target	probe-labelled cysteine peptide fold change (10 µM)	probe-labelled cysteine peptide fold change (50 µM)
TPP1_O14773_365_GLTLLFASGDSGAGCWSVSGR (UniProt O14773)	-0.146	0.0356
TRIM28_Q13263_221+229_HEPLVLFCESCDTLTCR (UniProt Q13263)	-0.0841	-0.368
TRIP6_Q15654_339+342_CATCSQPILDR (UniProt Q15654)	0.045	-0.28
UBA1_P22314_711_SLVLQRPQTWADCVTWACHHWHTQYSNNIR (UniProt P22314)	-0.12	0.238
USP48_Q86UV5_145_DYEPQTICEHLQYLFALLQNSNRR (UniProt Q86UV5)	0.119	0.166
TSPAN2_O60636_164_ESSEQVQPTCPK (UniProt O60636)	-0.411	-0.422
TRPM2_O94759_72_ECVYFVESSK (UniProt O94759)	-0.0415	-0.249
TRMT10C_Q7L0Y3_78_SSVQEECVSTISSSKDEDPLAATR (UniProt Q7L0Y3)	-0.141	-0.518
TRNAU1AP_Q9NX07_157_ALTECQGAVGLGSKPVR (UniProt Q9NX07)	-0.212	-0.171
USP24_Q9UPU5_995_QLCSPVDNIQIFTNDSLLTVNK (UniProt Q9UPU5)	0.165	0.107
UVRAG_Q9P2Y5_186_TILLQVDQNCVR (UniProt Q9P2Y5)	-0.089	-0.0238
TXNL1_O43396_149_AGCECLNESDEHGFDNCLRK (UniProt O43396)	-0.189	-0.0731
UCHL3_P15374_95_QTISNACGTIGLIHAIANNK (UniProt P15374)	-0.157	-1.45
TRPM7_Q96QT4_1411_FFVSTPSQPSCK (UniProt Q96QT4)	-0.337	-0.544
VPS41_P49754_638_DSTHCPLEK (UniProt P49754)	-0.172	-0.152
UBR4_Q5T4S7_2619_QLEGDCCSFITQLVNHFWK (UniProt Q5T4S7)	-0.0425	-0.45
TSTA3_Q13630_116_VVSCLSTCIFPDK (UniProt Q13630)	-0.0711	-1.67
UBR2_Q8IWV8_1717_GNPLHLCK (UniProt Q8IWV8)	-0.263	-1.31
UGGT1_Q9NYU2_880_MDFILSHAVYCR (UniProt Q9NYU2)	0.117	0.39
